The source made the active and inactive calls. Unless noted, the rule behind the calls is not given here.
Experiments:
[1] = compound effects on lung adenocarcinoma cell viability – A549, calcein-AM fluorescence, 48 h, basal, profiling panel (AID 1162); conditions: higher = more signal; note: test concentration not given here
[2] = compound effects on differentiated 3T3-L1 adipocyte viability – cell-based, 3T3-L1 adipocytes, calcein-AM fluorescence, 48 h, basal, profiling panel (AID 1163); conditions: 3T3-L1 adipocytes viability, higher = more signal; note: test concentration not given here
[3] = compound effects on hepatocellular carcinoma cell viability – HepG2, calcein-AM fluorescence, 48 h, basal, profiling panel (AID 1164); conditions: higher = more signal; note: test concentration not given here
[4] = compound effects on multiple myeloma cell viability – MM1S, calcein-AM fluorescence, 48 h, basal, profiling panel (AID 1165); conditions: higher = more signal; note: test concentration not given here
[5] = calcein-AM signal in unstimulated myeloma cells – cell-based, calcein-AM fluorescence, 48 h, PK04 Diversity Set, profiling panel (AID 1166); conditions: RPMI8226 myeloma viability, higher = more signal;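 note: cells grown under basal conditions without added stimulus; test concentration not given here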
[6] = JC-1 mitochondrial signal, unstimulated HepG2 cells – cell-based, JC-1 fluorescence, 24 h, 100 nL compound, profiling panel (AID 1167); conditions: HepG2 mitochondrial potential, higher = more signal; note: test concentration not given here
[7] = JC-1 mitochondrial signal, unstimulated adipocytes – cell-based, JC-1 fluorescence, 3T3-L1 adipocytes, 24 h, 100 nL compound, profiling panel (AID 1168); conditions: JC-1 mitochondrial fluorescence, higher = more signal, called active from +8 up or from −8 down; note: test concentration not given here
[8] = JC-1 mitochondrial signal, unstimulated myeloma cells – cell-based, JC-1 fluorescence, RPMI8226, 24 h, 100 nL compound, profiling panel (AID 1169); conditions: JC-1 mitochondrial potential fluorescence, higher = more signal; note: test concentration not given here
[9] = JC-1 mitochondrial signal, unstimulated MM1S myeloma – cell-based, JC-1 fluorescence, 24 h, 100 nL compound, profiling panel (AID 1170); conditions: MM1S mitochondrial potential, higher = more signal; note: test concentration not given here
[10] = resazurin metabolic signal in A549 cells – cell-based, resazurin fluorescence, 24 h, PK04 Diversity Set, profiling panel (AID 1171); conditions: A549 viability, higher = more signal, called active from +8 up or from −8 down; note: test concentration not given here
[11] = resazurin metabolic signal in HepG2 cells – cell-based, resazurin fluorescence, 24 h, PK04 Diversity Set, profiling panel (AID 1172); conditions: HepG2 viability, higher = more signal; note: test concentration not given here
[12] = budding yeast growth changes without added modifier – OD600, strain BY4716, 24 h, basal condition, primary screen (AID 1173); conditions: S. cerevisiae BY4716 growth, OD600, 24 h; higher = more signal, called active from +8 up or from −8 down
[13] = viability profiling in MM1S myeloma cells – cell-based, resazurin fluorescence, basal, 24 h, PK04 Diversity Set, profiling panel (AID 1174); conditions: higher = more signal, called active from +8 up or from −8 down; note: test concentration not given here
[14] = target: Dihydroorotate dehydrogenase (quinone), mitochondrial (Plasmodium falciparum (isolate 3D7)) (UniProt Q08210); test: inhibition of P. falciparum DHODH – biochemical, C-terminal His tag, absorbance 600 nm, primary screen (AID 1175); conditions: PfDHODH enzyme, DCIP absorbance 600 nm; higher = more signal, called active from +8 up or from −8 down;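 note: recombinant parasite enzyme with a five histidine tag at its C terminus; test concentration not given here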
[15] = inhibition of PAO1 biofilm formation – strain PAO1, LB-PBS medium, absorbance 600 nm, primary screen (AID 1176); note: test concentration not given here; conditions: P. aeruginosa PAO1 growth/biofilm, A600, 12 h; higher = more signal
[16] = growth modulation of vineyard yeast isolate – strain RM11-1a, OD600, basal, 24 h, primary screen (AID 1177);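 note: cultures grown under basal conditions with no added stressor; test concentration not given here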; conditions: S. cerevisiae RM11-1a growth, OD600, 24 h; higher = more signal, called active from +8 up or from −8 down
[17] = growth of efflux-deficient E. coli DRC39 – strain DRC39, OD650, 24 h, E. coli filamentation inducers, primary screen (AID 1178);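 note: growth measured as culture turbidity by optical density at 650 nm; test concentration not given here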; conditions: E. coli DRC39 acrAB, higher = more signal, called active from +8 up or from −8 down
[18] = growth of efflux-deficient E. coli DRC39 – strain DRC39, OD650, 48 h, E. coli filamentation inducers, primary screen (AID 1179);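 note: screen aims at cell division blockers that make cells filament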; conditions: E. coli DRC39 delta-acrAB growth, higher = more signal, called active from +8 up or from −8 down
[19] = viability profiling in RPMI8226 myeloma cells – cell-based, resazurin fluorescence, basal, 24 h, PK04 Diversity Set, profiling panel (AID 1180); conditions: higher = more signal;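 note: RPMI8826 multiple myeloma cell line at 5000 cells per well; test concentration not given here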
[20] = target: E3 ubiquitin-protein ligase XIAP (Homo sapiens) (UniProt P98170); test: small molecules binding XIAP protein – biophysical, small-molecule microarray, fluorescence 635 nm, primary screen (AID 1181); conditions: higher = more signal;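 note: score merges 667 nm emission and signal to noise over triplicate slides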
Sequence of E3 ubiquitin-protein ligase XIAP (Homo sapiens) (P98170 whole entry, looked up): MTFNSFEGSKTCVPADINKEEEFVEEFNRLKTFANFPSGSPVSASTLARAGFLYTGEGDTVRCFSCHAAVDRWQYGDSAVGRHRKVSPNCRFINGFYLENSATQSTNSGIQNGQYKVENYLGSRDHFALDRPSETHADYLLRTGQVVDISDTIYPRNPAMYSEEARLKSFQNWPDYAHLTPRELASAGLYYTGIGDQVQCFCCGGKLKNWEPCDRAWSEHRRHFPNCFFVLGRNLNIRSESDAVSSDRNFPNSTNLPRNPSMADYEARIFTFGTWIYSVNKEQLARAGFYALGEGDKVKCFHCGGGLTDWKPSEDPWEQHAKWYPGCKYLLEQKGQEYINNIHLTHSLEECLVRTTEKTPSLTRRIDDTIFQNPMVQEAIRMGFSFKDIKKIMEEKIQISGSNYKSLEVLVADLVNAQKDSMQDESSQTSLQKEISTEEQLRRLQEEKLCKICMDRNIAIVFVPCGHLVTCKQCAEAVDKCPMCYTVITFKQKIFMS

Sequence of Dihydroorotate dehydrogenase (quinone), mitochondrial (Plasmodium falciparum (isolate 3D7)) (Q08210 whole entry, looked up): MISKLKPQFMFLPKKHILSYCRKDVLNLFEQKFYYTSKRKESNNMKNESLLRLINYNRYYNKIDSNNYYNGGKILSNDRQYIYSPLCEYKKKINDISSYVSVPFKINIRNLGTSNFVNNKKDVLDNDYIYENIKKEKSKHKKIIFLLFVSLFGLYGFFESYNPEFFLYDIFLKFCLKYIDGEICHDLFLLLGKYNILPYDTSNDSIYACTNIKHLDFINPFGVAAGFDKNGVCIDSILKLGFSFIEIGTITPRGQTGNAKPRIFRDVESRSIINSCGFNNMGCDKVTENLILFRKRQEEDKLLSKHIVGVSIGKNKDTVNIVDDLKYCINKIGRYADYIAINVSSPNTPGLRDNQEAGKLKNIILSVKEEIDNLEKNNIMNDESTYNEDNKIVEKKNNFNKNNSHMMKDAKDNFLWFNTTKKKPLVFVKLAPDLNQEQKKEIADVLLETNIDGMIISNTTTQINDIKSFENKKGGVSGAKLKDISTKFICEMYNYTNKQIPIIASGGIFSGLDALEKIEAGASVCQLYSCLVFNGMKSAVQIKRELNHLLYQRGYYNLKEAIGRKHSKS

| SMILES | z-score [1] | z-score [2] | z-score [3] | z-score [4] | z-score [5] | z-score [6] | z-score [7] | z-score [8] | z-score [9] | z-score [10] | z-score [11] | z-score [12] | z-score [13] | composite z-score [14] | z-score [15] | z-score [16] | z-score [17] | z-score [18] | z-score [19] | composite z-score [20] |
| --- | --- | --- | --- | --- | --- | --- | --- | --- | --- | --- | --- | --- | --- | --- | --- | --- | --- | --- | --- | --- |
| C=CCC(OC(C)=O)[C@@H]1[C@@H](N(Cc2cccc3ccccc23)C(=O)Cc2ccc(OC)cc2)c2cc(OCCCO)ccc2N1C(=O)c1ccc2ccccc2c1 (stereo not given in full) | 1.19 | 2.02 | 0.692 | 0.357 | 1.19 | 2.55 | 0.443 (inactive) | 0.066 | 0.433 | 0.445 (inactive) | 0.74 | -1.57 (inactive) | 0.435 (inactive) | -0.775 (inactive) | -0.37 (inactive) | -0.958 (inactive) | 1.22 (inactive) | 0.56 (inactive) | 1.17 | -0.123 |
| COCCOC(=O)N1C(=O)[C@@]2(c3ccccc31)[C@H](C(=O)N1CCN(c3ncccn3)CC1)[C@H]1C(=O)O[C@H](c3ccccc3)[C@H](c3ccccc3)N1[C@@H]2c1ccccc1OCCO | 1.14 | 0.549 | -0.0577 | 0.0079 | -0.203 | -0.195 | 0.204 (inactive) | -0.248 | -0.742 | -0.166 (inactive) | -0.482 | 1.76 (inactive) | -0.684 (inactive) | -1.35 (inactive) | 3.3 (inactive) | 2.04 (inactive) | 0.858 (inactive) | 0.611 (inactive) | 1.69 | -0.0095 |
| COc1ccc(C(=O)Nc2cccc(CN3C(=O)[C@]4(O[C@H](CC(=O)N5Cc6ccccc6C[C@H]5CO)[C@@H]([Si](C)(C)c5ccc(OC)cc5)[C@@H]4C)c4ccccc43)c2)cc1 | -0.969 | 1.3 | -1.05 | -0.253 | -2.56 | 0.729 | -0.458 (inactive) | -0.93 | -0.313 | -1.31 (inactive) | 0.256 | 1.49 (inactive) | -1.38 (inactive) | -3.9 (inactive) | 0.425 (inactive) | 2.82 (inactive) | 0.0049 (inactive) | 0.0565 (inactive) | -0.891 | 0.187 |
| [N-]=[N+]=Nc1ccccc1[C@@H]1OC(c2ccc(OCCCO)cc2)=N[C@]1(CCS(=O)(=O)c1ccccc1)C(=O)NCC(O)CO (stereo not given in full) | -0.149 | -0.375 | 0.578 | -0.662 | 0.274 | -0.148 | -0.199 (inactive) | -0.0226 | -0.763 | 0.575 (inactive) | 0.396 | 0.143 (inactive) | 0.321 (inactive) | 0.612 (inactive) | 0.317 (inactive) | 0.777 (inactive) | 0.125 (inactive) | 0.638 (inactive) | -0.315 | -0.201 |
| CC1CC/C=C\[C@H]2OC34C=CCN(c5ccc(Cl)cc5)C(=O)[C@H]3N(CCCCCCO)C(=O)[C@]4(C)C2C(=O)O1 (stereo not given in full) | 0.943 | -3.94 | 0.606 | 1.88 | -0.368 | 0.232 | 0.115 (inactive) | 1.03 | -0.439 | 0.523 (inactive) | 0.25 | -0.257 (inactive) | 0.722 (inactive) | -1.1 (inactive) | -0.801 (inactive) | 0.268 (inactive) | 0.251 (inactive) | 0.732 (inactive) | 0.485 | 1.65 |
| CC(C)C(=C=CC[C@H](O)c1ccccc1OCCO)C[C@H](O)c1cc(Cl)cc(Cl)c1O | 0.884 | 0.271 | 0.601 | -3.42 | -3.2 | -1.1 | 0.427 (inactive) | -0.788 | -1.07 | -0.0216 (inactive) | 0.271 | -5.59 (inactive) | -0.702 (inactive) | -2 (inactive) | 0.731 (inactive) | -0.17 (inactive) | 0.215 (inactive) | -0.0849 (inactive) | -0.628 | -0.0448 |
| CC[C@@H]1C=C(C(=O)O)[C@H](c2ccc(OC)cc2)N1S(=O)(=O)c1ccc(C)cc1 | -0.0984 | -0.32 | -0.183 | 0.107 | -0.23 | -0.955 | -0.687 (inactive) | -0.168 | -0.273 | -0.599 (inactive) | -0.896 | 0.77 (inactive) | -0.675 (inactive) | -1.09 (inactive) | -0.281 (inactive) | -0.391 (inactive) | -0.826 (inactive) | -0.521 (inactive) | -1.16 | -0.0286 |
| CO[C@H]1O[C@H](CO)[C@@H](OC(=O)Nc2ccc3c(c2)OCO3)[C@H](OC(=O)Nc2ccccc2-c2ccccc2)[C@H]1OC(=O)Nc1ccccc1-c1ccccc1 | -3.97 | 0.548 | -3.71 | -3.34 | -2.72 | 0.0319 | 2.04 (inactive) | -0.819 | -1.76 | -3.84 (inactive) | -2.5 | 2.05 (inactive) | -2.94 (inactive) | 0.656 (inactive) | 0.553 (inactive) | 4.05 (inactive) | 0.335 (inactive) | -0.303 (inactive) | -2.63 | 0.441 |
